# The campaign covered roughly 5,600 compounds. About 4,500 (80%) were called active. So high a share suggests a set chosen from earlier hits. Only a sample is shown. Values without a mark were called inactive. No stated cut-off is given here; in the data, active means inhibition above about 10%; inactive means the rest.
# Test: inhibition of coupled GDH and TPI enzymes – biochemical, fluorescence, high throughput, artefact control for M. tuberculosis FBA inhibitor project (AID 652141)
# Conditions: GDH-TPI coupled enzyme counterscreen, at 1 µM, hits give high values
row,SMILES,inhibition
1,CCCCNc1c(-c2cccc(Sc3ccc(OC)cc3)c2)nc2ccccn12,32.5% (active)
2,O=C(NCCN1CCN(Cc2ccccc2)CC1)c1cc2c(=O)[nH]c3ccccc3c2s1,125% (active)
3,Cc1ccc(S(=O)(=O)N2CCN(C(=O)CSc3cc(C)ccc3C)CC2)c(C)c1,108% (active)
4,CN(C)CCCNC(=O)c1ccc2[nH]c3ccccc3c2c1,96.7% (active)
5,COc1ccc2[nH]c3ccc(OC)cc3c2c1,198% (active)
6,CCN(CC)CCCNC(=O)c1cc2c(=O)[nH]c3ccc(C)cc3c2s1,98.2% (active)
7,CC(OC(=O)c1ccccc1NCCO)C(=O)Nc1ccnn1C(C)C (centres undefined),83.3% (active)
8,Cc1cc(OCC(=O)NCC(O)c2ccccc2)c2c(C)c(C)c(=O)oc2c1 (centres undefined),187% (active)
9,OC[C@@H]1CN(Cc2cccs2)C[C@H](n2cnc3c(Nc4ccccc4)ncnc32)O1,64.2% (active)
10,CCCc1nc2oc3c(=O)[nH]cnc3c2c2c1COC(C)(C)C2,101% (active)
11,O=C(Nc1ccc2nccnc2c1)c1ccco1,"515% [above what the read-out allows, likely interference] (active)"
12,COCCCNC(=S)N(CCN(C)C)Cc1cc2cc3c(cc2[nH]c1=O)OCCO3,41% (active)
13,CC(C)(C)C(=O)Nc1cccc(-c2ccc[nH]2)n1,71% (active)
14,Cc1cc(C)c2c(NC(=O)C3CC3)nn(C)c2n1,72.7% (active)
15,CCOC(=O)Cc1c(C)nc2c(C#N)c(C)nn2c1C,39.1% (active)
16,CC1(C(=O)NCc2ccco2)Cc2c(-c3ccc4c(c3)OCO4)ccnc2O1 (centres undefined),-4.87%
17,COC(=O)CSc1nc(C)c2ccc(OC)cc2n1,-4.3%
18,CCCS(=O)(=O)Nc1c(C(=O)O)[nH]c2ccccc12,48.1% (active)
19,CC(C)C1Nc2c(C(=O)O)cccc2C(Nc2ccccc2C(=O)O)C1(C)C (centres undefined),87.3% (active)
20,CCc1cc(=O)oc2c(C)c(OCC(=O)N3CC[C@@]4(O)CCCC[C@H]4C3)ccc12,99.4% (active)
21,COCc1cc(=O)n2[nH]c(C)c(-c3ccccc3)c2n1,39.7% (active)
22,CS(=O)(=O)Nc1ccc(C2=NN(S(C)(=O)=O)C(c3cccs3)C2)cc1 (centres undefined),-3.93%
23,CN(CCOc1ccccc1)C(=O)c1cc(-c2ccco2)nc2ccccc12,-2.35%
24,CCC1C(=O)c2ccccc2N(C)C1=O (centres undefined),-6.39%

row,SMILES,inhibition
1,NC(=O)C1CCN(C(=O)COc2ccc3c4c(c(=O)oc3c2)CCC4)CC1,-5.33%
2,CN(C)CCCn1c(N)c(C#N)c2nc(C#N)c(C#N)nc21,76.3% (active)
3,Cc1ccc(C2Nc3cccc4cccc(c34)N2)cc1,137% (active)
4,Cc1ccc(Cn2c(C)nc3c(c2=O)c2nc4ccccc4nc2n3Cc2ccco2)cc1,48.7% (active)
5,CCCc1cc(=O)n2[nH]c(C)c(-c3ccc(Cl)cc3)c2n1,108% (active)
6,COC(=O)COc1cc(C)cc2oc(=O)c3c(c12)CCCC3,105% (active)
7,CCOc1ccc2nc(NCCNS(=O)(=O)c3ccccc3)c(C#N)cc2c1,15.8% (active)
8,CN1CCc2c(sc3c2c(NCc2ccco2)nc2nnnn23)C1,183% (active)
9,CCN1CCc2c(C#N)c(NCc3ccccc3)nc(NCCO)c2C1,139% (active)
10,CCN(C(=O)Nc1cccc2ccccc12)c1ccccc1,118% (active)
11,CCCn1nc2cc(C(=O)NCc3ccccc3)ccc2c1OCC,-3.32%
12,CN(CCc1ccccn1)S(=O)(=O)c1ccc2c3c(cccc13)C(=O)N2,103% (active)
13,Oc1ccc(Br)cc1C=Nc1ccc2[nH]ncc2c1,51.6% (active)
14,COc1ccc2c(c1)cc1n2CCN=C1NN,89.8% (active)
15,Cc1c(CCC(=O)O)c(=O)oc2cc(OCc3ccc(Br)cc3)ccc12,1.56%
16,CCOc1ccc2nc(Nc3nc4ccc(NC(C)=O)cc4s3)sc2c1,13.8% (active)
17,Cc1c(OC(C)C(=O)N[C@@H](Cc2ccccc2)C(=O)O)ccc2c3c(c(=O)oc12)CCCC3 (some centres undefined),-2.05%
18,CCCC/C=C/c1cccc2nncn12,54% (active)
19,Cc1cc(C)cc(NC(=O)CSc2ccccc2)c1,58.2% (active)
20,CNc1nc(-c2ccccc2)cc(-c2ccccc2)n1,73.9% (active)
21,COc1cccc2sc3cc(NCC[C@@H]4CCCN4C)ccc3c(=O)c12,69.2% (active)
22,CCOC(=O)c1c(-c2ccccc2)oc2ccc(OC(=O)N(C)C)cc12,164% (active)
23,CC1(C)Cc2c(C#N)c(SCc3nc4ccccc4[nH]3)nc(N3CCOCC3)c2CO1,-4.7%
24,COc1ccc(-n2cc(CN(C)Cc3n[nH]c(=O)[nH]3)c(-c3cccc(F)c3)n2)cc1,37.4% (active)

row,SMILES,inhibition
1,CCc1cc(=O)oc2cc(C)cc(OCC(=O)N3CCC[C@@H]3C(=O)O)c12,54.6% (active)
2,N#CC1(Nc2ccc3c4c(cccc24)CC3)CCCCC1,103% (active)
3,CCc1c(C)c2ccc(OC3CCCCC3=O)cc2oc1=O (centres undefined),78% (active)
4,CC(C)n1ncc2c(C(=O)NCc3ccccc3CN(C)C)cc(C3CC3)nc21,108% (active)
5,Cc1cc(C)c(-c2c(O)c3ccccc3n(C)c2=O)c(C)c1,61.1% (active)
6,CCC(C)N(C(=O)COC(=O)C1C(C(=O)OC)=C(C)NC(C)=C1C(=O)OC)C1CCS(=O)(=O)C1 (centres undefined),111% (active)
7,CCc1ccc(-c2cc(C(=O)NCc3ccco3)c3ccccc3n2)s1,-5.16%
8,COC(=O)c1c(C)c(C)nc(N)c1C#N,49.5% (active)
9,Cc1ccc(C2Nc3ccccc3C(=O)N2CCN2CCNC2=O)cc1 (centres undefined),-5.86%
10,COC(=O)c1c(-c2ccsc2)oc2ccc(-c3cc(OC)c(OC)c(OC)c3)cc12,-4.81%
11,O=C(NCc1ccccc1)c1onc(CSc2nc3ccccc3[nH]2)c1C(=O)NCc1ccccc1,55.8% (active)
12,Cc1c(Cc2ccccc2)c(=O)oc2cc(OCC(N)=O)ccc12,"899% [above what the read-out allows, likely interference] (active)"
13,O=C(NCCc1ccccc1)c1ccc2c(c1)N(Cc1ccccc1)CCS2,29.2% (active)
14,COc1cc(C(F)(F)F)nc2c(Br)c(C(C)(C)C)nn12,47.7% (active)
15,CC(C)=NN1C(=O)c2ccccc2NC1(C)C,121% (active)
16,COc1ccc(C2CC(c3cccs3)=NN2c2ccc(F)cc2)cc1OC (centres undefined),71.1% (active)
17,O=C(NCCN1CCOCC1)c1cc(-c2cccs2)nc2ccccc12,-3.18%
18,Cc1cc(=O)n2[nH]c(-c3cccc(Cl)c3)cc2n1,82.4% (active)
19,O=C(CCC(=O)N/N=C/c1ccc(Br)o1)N/N=C/c1ccc(Br)o1,88.2% (active)
20,CCOc1ccccc1C1CC(c2ccccc2)Nc2nc(N)nn21 (centres undefined),132% (active)
21,COc1ccccc1C(=O)Nc1ccc(OCC(=O)N2CCCCC2)cc1,137% (active)
22,CC(C)c1nc(N2CCOCC2)c(C#N)c2c1COC(C)(C)C2,32.5% (active)
23,COc1ccc(NC(=O)N2CCC(Cc3ccccc3)CC2)cc1,23.6% (active)
24,COc1ccc(-c2ccc(C(=O)NC(C)C)c3occc23)c(C)c1,86.3% (active)

row,SMILES,inhibition
1,Nc1ccccc1C(=O)NC1CCCCNC1=O (centres undefined),141% (active)
2,CN1CCN(CCCNC(=O)c2ccc(/C=C3\Oc4ccccc4N(Cc4ccc(Cl)cc4)C3=O)cc2)CC1,-4.56%
3,CN(C(=O)c1cc2c(=O)n3ccccc3nc2s1)C1CCCCC1,46.3% (active)
4,COC(=O)c1cc(-c2cccs2)nc2ccccc12,96.2% (active)
5,Cc1cc(C)c2c(n1)sc1c(=O)n(-c3ccccc3)c(=O)[nH]c12,62.5% (active)
6,Cc1nc2c(-c3ccccc3)c(C)[nH]n2c(=O)c1Cl,81.2% (active)
7,COc1ccccc1N1N=C(c2cccs2)CC1c1ccccc1 (centres undefined),46.6% (active)
8,CN(C)S(=O)(=O)c1ccc(N/C=C(\[N+](=O)[O-])S(=O)(=O)c2ccccc2)cc1,-5.04%
9,COCCCNC(=S)NCCNc1nc2cc(C)c(C)cc2cc1C#N,60.5% (active)
10,Fc1ccc(COc2cccc(-c3n[nH]c(=S)o3)c2)cc1,137% (active)
11,COc1ccc(C2C3=C(CCCC3=O)N(CC(=O)O)C3=C2C(=O)CCC3)cc1,107% (active)
12,Oc1ccccc1C1=NN(c2ccccc2)C(c2ccccc2)C1 (centres undefined),84% (active)
13,CCCn1c(=O)c(-c2ccccc2)c(O)c2ccccc21,75.9% (active)
14,CCOC(=O)c1c(-c2ccccc2)oc2ccc(OCC(=O)NN)cc12,74.7% (active)
15,CC12CCC(C(=O)N3CCN(c4ncccn4)CC3)(c3nc4ccccc4nc31)C2(C)C (centres undefined),143% (active)
16,COc1ccc(NC(=O)CN(C)C(=O)c2cc(-c3ccc(C)o3)nc3ccccc23)cc1,61.4% (active)
17,COc1ccc(CNC(=O)c2c[nH]c3c(OC)cc(OC)cc3c2=O)cc1,-3.81%
18,Cc1ccc(NC(=O)CN(C)C(=O)COC(=O)c2nccnc2N)cc1,-3.67%
19,CCOC(=O)c1[nH]c2ccc(OC)cc2c1NC(=O)CCN1CCN(Cc2ccccc2)CC1,-6.9%
20,COc1nc(N=C(N)N)nc2c(C)cccc12,83.6% (active)
21,Cc1ccc(-c2nc3ccccc3[nH]c2=O)cc1,61.1% (active)
22,CC(C)OCCCNc1ncnc2c1[nH]c1ccc(F)cc12,97.1% (active)

# From PubChem BioAssay AID652141 (The Scripps Research Institute Molecular Screening Center, 2013)
